Source: PubChem BioAssay (NCATS)
Records with an inconclusive call do not appear. Entries that show only a call come without a potency. The source made the active and inactive calls. Calls come from the whole dose curve; as a rule, active = well fitted curve in the direction sought with a large enough effect; inconclusive = small, poorly fitted or top-dose-only effect, or another doubt; inactive = no such curve, though single readings can be large; an effect the other way counts as inactive or inconclusive.

What was measured:
[1] = target: Aldehyde dehydrogenase, mitochondrial (Homo sapiens) (UniProt P05091); assay: qHTS for Inhibitors of the Aldehyde Dehydrogenase Family (ALDH2) Primary screen (AID 2061308); note: nearly all actives have a fitted effect of over 55% in size
[2] = target: Retinaldehyde dehydrogenase 3 (Homo sapiens) (UniProt P47895); assay: qHTS for Inhibitors of the Aldehyde Dehydrogenase Family (ALDH1A3) Primary screen (AID 2061315)

Structure (SMILES) | Potency [1] | Potency [2]
O=C1Nc2ccccc2/C1=C\c1cc(Br)c(O)c(Br)c1 | inactive | inactive
COc1cc(Nc2nc(-c3ccncc3)nc3ccccc23)ccc1NS(C)(=O)=O | inactive | inactive
CCC12CCCN3CCc4c(n(c5ccccc45)C(O)C1)C32 (configuration not stated) | inactive | inactive
Fc1ccc(-c2ccc(CNc3nc(-c4ccccc4C(F)(F)F)nc4ccccc34)cc2)cc1C(F)(F)F | inactive | inactive
CC(=O)c1ccc(NC(=O)c2cnn3c(C)cc(C)nc23)cc1 | inactive | inactive
O=C(Cc1ccc(Cl)c(Cl)c1)Nc1ccc([S+](=O)([O-])Nc2nnc(-c3ccccn3)s2)cc1 | inactive | inactive
COc1cccc(NC(=O)C(OC(=O)CNC(=O)c2ccccc2)c2ccccc2)c1 (configuration not stated) | inactive | inactive
c1ccc2c(Nc3ccn[nH]3)nc(-c3ccncc3)nc2c1 | inactive | inactive
O=C(NCCc1nc2ccccc2n1CCOc1ccc2cccnc2c1)C1CCCCC1 | inactive | inactive
N#Cc1c(-c2cc(C(F)(F)F)cc(C(F)(F)F)c2)no[n+]1[O-] | inactive | inactive
CCCn1c(-c2ccc(F)cc2)nc2c(NCCN3CCSCC3)nc(C)nc21 | inactive | inactive
O=c1c2[nH]c3ccsc3c2cnn1Cc1ccccc1F | inactive | inactive
Cc1cc(C)nc(NC(=S)N2CCN(c3ncnc4ccccc34)CC2)c1 | inactive | inactive
O=C1c2ccccc2C(=O)N1c1ccc2ncccc2c1 | inactive | inactive
COc1c/c(=C2\C=c3ccccc3=N2)[nH]/c1=C\c1[nH]c(C)cc1C | inactive | inactive
Cc1ccc(S(=O)(=O)N2CCN(S(=O)(=O)c3ccc4c(c3)OCCO4)CC2)cc1 | inactive | inactive
Cc1ccc(S(=O)(=O)Nc2cnccc2C(=O)Nc2nc(-c3cccc(C)c3)cs2)cc1 | inactive | inactive
COC(=O)C(CC1(O)c2ccccc2N2C(=O)C(C)(C)N(O)C21)n1cnc2ccccc2c1=O (configuration not stated) | inactive | inactive
C#CCOc1ccc(-c2nnc3n2N=C(c2ccc(OC)c(OCC(C)=O)c2)CS3)cc1 | inactive | inactive
Cc1cc2c(s1)c1cnn(Cc3ccc(F)c(F)c3F)c(=O)c1n2C | inactive | inactive
CCOc1ccc(CCNC(=O)C2COc3ccccc3O2)cc1OCC (configuration not stated) | inactive | inactive
